Assay outcomes: PubChem, National Center for Advancing Translational Sciences (NCATS)
Giardia FBPA inh: inhibitors of Giardia lamblia fructose-1,6-bisphosphate aldolase; A8B2U2; purified Giardia FBPA; Potency, µM (series often up to 59.6 µM), actives largely listed as inhibitors; actives 0.71% (n = 290,000); note: nearly all actives have a fitted effect of over 55% in size
Target sequence (A8B2U2 whole entry, looked up): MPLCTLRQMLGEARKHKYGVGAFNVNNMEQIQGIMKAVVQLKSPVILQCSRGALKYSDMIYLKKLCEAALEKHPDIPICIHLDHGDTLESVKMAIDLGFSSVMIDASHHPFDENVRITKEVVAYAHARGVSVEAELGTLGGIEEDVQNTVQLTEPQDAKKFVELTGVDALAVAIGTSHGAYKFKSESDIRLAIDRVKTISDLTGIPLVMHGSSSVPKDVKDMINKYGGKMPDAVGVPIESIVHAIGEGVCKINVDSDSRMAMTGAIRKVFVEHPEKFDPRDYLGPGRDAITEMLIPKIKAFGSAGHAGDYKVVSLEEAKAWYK
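40 nM FBPA preincubated 10 min at RT with compound (up to 57.5 uM final), then substrate plus GAPDH/TPI/NAD/arsenate coupling and diaphorase/resazurin added. Fluorescence read after 20 min at RT, 525/598 nm.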
Pf growth 48h: inhibits P. falciparum growth in the first generation, 48 h; P. falciparum luciferase growth in erythrocytes, 48 h; Potency, µM (top dose mostly 28.7 µM), usual class: inhibitors; actives 5.9% (n = 310,000)
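Growth was read as firefly luciferase luminescence after a 48 h, 37 C, 5% CO2 exposure of compounds to reporter-bearing P. falciparum cultures (0.1% parasitemia, 2% hematocrit final) in Albumax-supplemented RPMI 1640.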
HCMV antiviral: blocks human cytomegalovirus replication; HFF cells, HCMV-luciferase reporter, 72 h; stronger effect = lower value; activity change, negative = inhibition, % at 57.5 µM; AID 1259415; actives 4.5% (n = 410,000); in the data active = activity change below about -60%; inconclusive = no clear call, values can overlap the other calls; inactive = above about -39%
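Compounds were evaluated in HFFs infected with an HCMV luciferase reporter virus (MOI 1 PFU/cell). Luciferase in lysates collected 72 h post infection served as the replication measure.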
Sm TGR inh: inhibitors of Schistosoma mansoni thioredoxin glutathione reductase; Q962Y6; purified TGR, DTNB reduction, TNB absorbance 405 nm; Potency, µM (titrated, usually from 114 µM), actives largely listed as inhibitors; actives 3% (n = 360,000); AID 485364; note: nearly all actives have a fitted effect of over 60% in size
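First, TGR (20 nM dispensed) and NADPH were mixed with compound. Second, a 15 min room-temperature incubation followed. Third, further NADPH and then DTNB were added to start the reaction. Finally, TNB absorbance was monitored kinetically.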
Pf growth 96h: P. falciparum growth inhibition at 96 hours. P. falciparum luciferase reporter growth, 96 h. Potency, µM (top dose mostly 28.7 µM), most hits filed as inhibitors. actives 6.9% (n = 320,000)
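Parasite growth measured via integrated firefly luciferase reporter in P. falciparum. Infected erythrocytes at 2% hematocrit, 0.05% parasitemia final were treated 96 hours at 37 C under 5% CO2, and luminescence was read.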
Each line names hits and unclear results; the compound was inactive in the other large screens. Shown are actives, neighbours in structure and some others; about 14% of the full set was active somewhere. Unless noted, calls come from the whole dose curve; as a rule, active = well fitted curve in the direction sought with a large enough effect; inconclusive = small, poorly fitted or top-dose-only effect, or another doubt; inactive = no such curve, though single readings can be large; an effect the other way counts as inactive or inconclusive.

Cn1c(=O)c2c(nc(CN3CCN(Cc4ccccc4)CC3)n2Cc2ccc(Cl)cc2)n(C)c1=O	HCMV antiviral -103.4, Pf growth 96h 2.62µM (no result: Pf growth 48h)
COc1ccc(C)cc1NC(=O)c1noc2c1CSc1ccccc1-2	none (no result: Giardia FBPA inh, Pf growth 48h, Pf growth 96h)
Cc1ccc(S(=O)(=O)N2C[C@H]3C(=O)C[C@@H](c4ccccc4)N(S(=O)(=O)c4ccc(C)cc4)[C@H]3C[C@H]2c2ccc(Cl)cc2)cc1	HCMV antiviral -85 (no result: Giardia FBPA inh, Pf growth 48h, Sm TGR inh, Pf growth 96h)
CSCC[C@H](NC(=O)[C@@H]1CCCN1C(=O)CNC(=O)[C@H](CCCCN)NC(=O)[C@H](Cc1cnc[nH]1)NC(=O)[C@H](CO)NC(=O)[C@H](CC(C)C)NC(=O)[C@H](CCCNC(=N)N)NC(=O)[C@@H]1CCCN1C(=O)[C@H](CCCNC(=N)N)NC(=O)[C@H](CCC(N)=O)NC(=O)[C@H](CCCNC(=N)N)NC(=O)[C@H](CCCNC(=N)N)NC(=O)[C@H](Cc1ccccc1)NC(=O)[C@@H](N)CCCCN)C(=O)N1CCC[C@H]1C(=O)N[C@@H](Cc1ccccc1)C(=O)O	none (no result: Pf growth 48h, HCMV antiviral, Sm TGR inh, Pf growth 96h)
COc1cccc(-c2noc(-c3cc4ccccc4oc3=O)n2)c1OC	none (no result: Giardia FBPA inh, Pf growth 48h, Pf growth 96h)
O=C(CN1C(=O)c2ccccc2C1=O)N1CCCCC1	none
Cc1ccc(NC(=O)CC(C)S(=O)(=O)c2ccc3c(c2)NC(=O)CO3)cc1C (centres undefined)	Pf growth 48h inconclusive, Pf growth 96h 12µM
CCOC(=O)C1C(=O)CC(C)(O)C(C(=O)OCC)C1c1cccc(OC(F)(F)C(F)F)c1 (centres undefined)	Pf growth 48h 10µM, Pf growth 96h inconclusive
COc1ccc(CN2CCCC(CO)(Cc3ccc(F)cc3)C2)cc1C (centres undefined)	Pf growth 48h 15µM, Pf growth 96h inconclusive
NS(=O)(=O)c1ccc(NC(=O)CSc2n[nH]c(=O)n2C2CC2)cc1	none (no result: Giardia FBPA inh)
Cc1c(Cl)cccc1Nc1ncccc1C(=O)OCC(O)CO (centres undefined)	none (no result: HCMV antiviral)
Cc1ccc(C2CC(c3ccc(Br)cc3)=NN2C(=O)CSC2=NN3CCCC(=O)N=C3S2)cc1 (centres undefined)	Pf growth 48h 12µM (no result: Giardia FBPA inh)
Cn1cccc1C(=O)N1CCC2(CCN(Cc3ccncc3)CC2)CC1	none (no result: Pf growth 48h, HCMV antiviral, Sm TGR inh, Pf growth 96h)
CCOc1ccc(-c2noc(-c3cccnc3)n2)cc1OC	Pf growth 96h 9.28µM
C=CCc1cccc(/C=N/c2ncccc2O)c1O	Giardia FBPA inh inconclusive, Sm TGR inh 28µM
c1ccc(OCc2nc3c4c(ncn3n2)-c2ccccc2CC42CCCC2)cc1	Pf growth 48h 13µM, HCMV antiviral inconclusive
CC1(c2ccc(NC(=O)c3ccccc3F)cc2)CC1(Cl)Cl (centres undefined)	none
O=c1cc2c(c(-c3ccccc3)n1Cc1ccccc1)[C@@H](CCO)NC2	none (no result: Giardia FBPA inh, Pf growth 48h, Sm TGR inh, Pf growth 96h)
O=C(Cc1ccccc1)NC(c1ccco1)c1c(O)ccc2ccccc12 (centres undefined)	Pf growth 48h inconclusive
COc1cc(C(=O)NCC(c2cccs2)N2CCOCC2)c([N+](=O)[O-])cc1OC (centres undefined)	none (no result: Giardia FBPA inh)
O=C(CC(c1ccccc1)c1cc(Cl)ccc1O)N1CCOCC1 (centres undefined)	none
CCn1c(O)c(/C=N/N=C/c2ccc(OC)cc2)c2cc(C3=NNC(=O)CC3)ccc21	none
CCOc1ccccc1CNC(=O)CCC(=O)N1Cc2ccccc2Oc2ncccc21	HCMV antiviral inconclusive, Pf growth 96h 9.3µM (no result: Giardia FBPA inh)
CCn1c(=O)c2c(O)cc(=O)oc2c2ccccc21	none
O=C(c1ccc(Nc2cccc(C(F)(F)F)c2)nc1)N1CCCC1	Pf growth 48h inconclusive, Pf growth 96h 17µM
O=C(OC1C2CCC1C1CN(CCc3ccccc3)CC12)c1ccccc1 (centres undefined)	Pf growth 48h inconclusive, HCMV antiviral -68, Pf growth 96h inconclusive
NS(=O)(=O)c1ccc(NC(=O)CCC(=O)c2ccc(Cl)s2)cc1	HCMV antiviral -95.0
CCOc1cc2[nH]c(=O)n(CCCC(=O)N3CCN(c4ccc(OC)cc4)CC3)c(=O)c2cc1OCC	none (no result: Giardia FBPA inh, Pf growth 48h, Pf growth 96h)
CC1(Oc2ccc(F)cc2)CCN(Cc2ccccc2OC(F)F)C1 (centres undefined)	none (no result: Giardia FBPA inh, Pf growth 48h, Sm TGR inh, Pf growth 96h)
CC(C)C(C)(C#N)NC(=O)CSc1nc2scc(-c3ccc(F)cc3)c2c(=O)n1Cc1ccccc1 (centres undefined)	Pf growth 48h 9.28µM, Pf growth 96h 4.65µM
CCOc1ccc(C2CC(=O)c3c([nH]c(C(=O)OCCOc4ccccc4)c3C)C2)cc1 (centres undefined)	HCMV antiviral -106 (no result: Giardia FBPA inh, Pf growth 48h, Pf growth 96h)
CCN(CC)c1ccc(NC(=O)c2ccc(S(=O)(=O)N3CCOCC3)cc2)cc1	none (no result: Giardia FBPA inh, Pf growth 48h, Sm TGR inh, Pf growth 96h)
COc1cc(/C=N/N=C/c2cc(OC)c(O)c(OC)c2)cc(OC)c1O	Pf growth 48h 10µM, Sm TGR inh inconclusive, Pf growth 96h 4.1µM
Cc1ccc(S(=O)(=O)Oc2cccc(/C=N/n3cnnc3)c2)cc1	none
Cc1nnc(C)c2c(C)n(-c3ccc(Cl)c(N)c3)c(C)c12	Pf growth 96h 13µM
O=C1NC[C@H](Cc2ccccc2)N(C[C@@H]2CCCN2C[C@H](Cc2ccc(O)cc2)N2C[C@H](Cc3ccc(O)cc3)N(CCc3ccccc3)C(=O)C2=O)C1=O	none (no result: Giardia FBPA inh, Pf growth 48h, Sm TGR inh, Pf growth 96h)
